Screens: PubChem BioAssay, several laboratories
PolyA inhibitor = inhibitors of polyadenylation in S. cerevisiae. S. cerevisiae SKY197-pL101 polyadenylation reporter, beta-gal luminescence; efflux-impaired pdr1/pdr3 knockout yeast; score 100 = 6 SD above DMSO. activity score, % at 12 µM. 0.02% of 300,000 active;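 active = lowest replicate activity score at least 50, where 100 means six control SD above control mean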;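 also: yeast exposed to compound for 9 h at 30 °C; higher score means more reporter readthrough which indicates perturbed polyadenylation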
A3G deaminase = inhibitors of human APOBEC3G DNA deaminase | Q9HC16 | 0.28% of 330,000 active | recombinant A3G, ssDNA deamination FAM/TAMRA fluorescence | inhibition, % at 20 µM;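 active = inhibition of at least 40% at 20 µM, with no more than 30% in the related APOBEC3A deaminase screen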;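 also: plate controls were DMSO wells with A3G for no effect and wells lacking A3G enzyme for full effect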
Target sequence (Q9HC16 whole entry, looked up): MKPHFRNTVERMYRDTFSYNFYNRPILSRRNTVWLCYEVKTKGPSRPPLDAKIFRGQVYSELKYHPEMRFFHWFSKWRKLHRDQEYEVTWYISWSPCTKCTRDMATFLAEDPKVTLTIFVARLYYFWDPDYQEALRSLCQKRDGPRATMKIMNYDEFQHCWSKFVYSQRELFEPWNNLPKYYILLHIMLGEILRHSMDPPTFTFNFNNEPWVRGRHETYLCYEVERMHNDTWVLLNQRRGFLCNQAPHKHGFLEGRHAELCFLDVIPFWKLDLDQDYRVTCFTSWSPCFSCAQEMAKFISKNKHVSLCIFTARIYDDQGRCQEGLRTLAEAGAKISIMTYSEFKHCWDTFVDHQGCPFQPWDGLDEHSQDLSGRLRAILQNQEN
A3A deaminase = inhibitors of human APOBEC3A DNA deaminase; P31941; recombinant A3A, FAM/TAMRA ssDNA deamination fluorescence; inhibition, % at 20 µM; 0.41% of 330,000 active; AID 493011;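 active = at least 40% inhibition at 20 µM here, with at most 30% in a related deaminase screen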;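 also: plate controls were A3A with DMSO for no effect and wells lacking A3A enzyme for full effect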
NALP1 inh = NALP1 inhibition. 0.61% of 280,000 active. S. cerevisiae NALP1/ASC/caspase-1 growth, X-gal OD620, 72 h. inhibition, % at 10 µM. AID 2071; in the data active = inhibition mostly above about 24%, no sharp cut-off; inactive = mostly below about 32%
Active calls of the source: *; . = not tested or not shown. A selection: hits, their analogues and other compounds. The true share with any hit is near 1.2%.

SMILES	PolyA inhibitor	A3G deaminase	A3A deaminase	NALP1 inh
CC(=O)Nc1nc(CC(C)C)cc2c1c(=O)oc1ccccc12	-5.4	-5.4	-6.2	28.0*
CC(CCc1ccc(O)cc1)N(C)CCc1ccccc1 (stereo not given)	0.1	-1.7	0.1	25.8*
NC(=O)/C=C/C(=O)Nc1ccc(Cl)cc1	-28.7	-12.3	-0.4	79.1*
Cc1ccc(NC(=O)c2oc3ccccc3c2NC(=O)c2ccc3c(c2)OCO3)cc1	5.6	-9.5	-0.3	31.4*
CCCCCCc1c(O)nc(SCC(=O)O)[nH]c1=O	12.9	.	.	32.7*
COc1cc(N2CCCC2)c(OC)cc1/C=C(/C#N)c1cccc(F)c1	4.1	.	.	43.8*
O=C(O)CN1C(=O)C2C3C=CC(C3)C2C1=O (stereo not given)	43.6	-6.0	-2.4	.
Cc1cc(N2C(=O)C=CC2=O)c([N+](=O)[O-])cc1C	.	31.5	0.7	64.1*
CC(C)CN(C(=O)C1CCCC1)C1CCS(=O)(=O)C1 (stereo not given)	-1.9	-8.0	-0.9	.
Cc1ccc(NC(=O)Cn2cnc3cc([N+](=O)[O-])ccc3c2=O)cc1	-4.3	-5.0	-0.4	36.9*
O=C(CCc1nc2ccccc2[nH]c1=O)OCC(=O)c1ccc(Cl)cc1	-3.1	0.7	1.2	-22.2
Cc1cccc(N2CCC(N=CN(C)C)=N2)c1	16.3	-3.2	-4.5	5.2
CN1CCN(C(=O)C2=C[C@H](C3CC3)C[C@H](OCc3ccc(CO)cc3)O2)CC1	5.8	-7.2	-0.6	.
Clc1ccccc1CN1CCN(CCCc2ccccc2)CC1	2.4	.	.	21.5*
CC(=O)c1c(C(C)=O)c(C)n(Cc2ccccc2)c1C	3.6	-4.9	-3.0	-5.6
COc1cc2c(cc1OC)CN(C1CCCN(Cc3cc(Cl)ccc3O)C1)CC2 (stereo not given)	-4.9	-9.8	-2.7	10.2
CC(=O)c1ccc(-c2nnc(CCC(=O)N3CCCC(C(=O)CC(C)C)C3)o2)s1 (stereo not given)	0.3	-9.3	-6.5	26.5
CCN(CC)C(=O)C1CCN(S(=O)(=O)c2cccc3nonc23)CC1	-4.7	2.3	-2.3	43.1*
CCOc1ccc(Nc2nc3ccccc3n3nnnc23)cc1	15.4	-8.9	-1.3	42.1*
COc1ccc(C(=O)c2coc3ccc(OC(C)=O)cc23)cc1	-12.0	-1.9	-0.4	15.2
COc1ccc(CCNC(=O)CN(c2ccccc2OC)S(C)(=O)=O)cc1	-8.3	-3.8	-2.8	30.5*
O=C(O)COCC(=O)N1CCCN(c2nccc(C(F)(F)F)n2)CC1	-9.0	-8.2	11.6	-9.8
CCCn1nnnc1NCc1ccc(N(CC)CC)cc1	35.2	-6.9	-1.0	.
CCc1ccc(NC(=O)c2ccccc2NC(=O)C2CCCO2)cc1 (stereo not given)	-22.7	-3.9	0.3	42.8*
Cc1cc(NC(=O)CSc2nc(N)c(NC(=O)c3ccco3)c(=O)[nH]2)no1	-4.7	-4.4	-6.2	.
SMILES	PolyA inhibitor	A3G deaminase	A3A deaminase	NALP1 inh
CC(=O)N1CCN(C(=O)CCN(c2ccccc2)S(=O)(=O)c2ccc(C)cc2)CC1	16.2	-1.4	1.8	.
COc1ccc(C(C[N+](=O)[O-])C2(c3ccc(OC)c(OC)c3)C(=O)c3ccccc3C2=O)cc1 (stereo not given)	-14.8	.	.	103.8*
O=C(COC(=O)c1ccccc1Nc1ccccc1)NCc1ccccc1	-13.0	3.2	-1.7	19.1
CC(C)(C)c1nc2c(C#N)c(-c3ccc(Cl)cc3)ccn2n1	2.2	-7.7	-3.8	38.0*
CN(C)S(=O)(=O)c1cc(NC(=O)CN2CCN(c3ccccc3)CC2)ccc1Cl	23.7	-1.8	1.4	23.0
O=C(O)C1CC(c2ccccc2)=NO1 (stereo not given)	15.0	4.9	6.4	37.7
Cn1ncc(S(=O)(=O)Cc2ccccc2)c(Cl)c1=O	13.2	-4.0	-3.1	107.5*
CCN(CC)CCNc1nc(-c2ccc(OC)cc2)c(-c2ccc(OC)cc2)s1	4.5	-4.8	-0.8	-11.1
CCc1c(C)c(C#N)c2nc3ccccc3n2c1NCCN(C)C	-6.6	-7.2	0.2	32.2*
CCOc1ccccc1C(=O)N[C@H](C(=O)Nc1cc(S(=O)(=O)N(C)C)ccc1OC)C(C)C	1.1	-0.9	1.9	23.8*
CCOC(=O)c1[nH]c2ccc(OC)cc2c1NC(=O)C(C)N1CCC2(CC1)OCCO2 (stereo not given)	.	.	.	18.4
COc1ccc2nc(NC(=O)c3ccccc3[N+](=O)[O-])sc2c1	-12.5	-4.5	-5.5	30.0*
COc1ccccc1NC(=O)c1ccc(NC(=O)c2ccc(=O)[nH]c2)cc1	.	-9.4	-0.6	.
CCC(=O)n1nc(-c2ccc(OC)cc2)nc1N	-0.4	0.4	-1.3	24.2*
